From PubChem BioAssay (Tox21) come the findings set out here.

Several values for one entry are separate records, joined by “and”; a condition that tells them apart may be missing. Equal entries are not always repeated. Inconclusive results are not listed. Entries that show only a call come without a potency. Where a structure was tested more than once in an assay, its records may differ in their call. Activity calls are given as the source filed them. Calls come from the whole dose curve.
Potency is the fitted concentration of half-maximal effect.

The assay can be described thus: qHTS assay to identify small molecule agonists of the hypoxia (HIF-1) signaling pathway - cell viability counter screen (AID 1224844). Note: nearly all actives have a fitted effect of over 50% in size. As to conditions: HRE-bla ME-180 viability, CellTiter-Glo luminescence, 17 h; series mostly up to 76.8 µM; activity change, negative = cytotoxicity: at the top concentration. From the text: National Center for Advancing Translational Sciences [NCATS]
NIH Chemical Genomics Center [NCGC]
U.S. Environmental Protection Agency [EPA]
National Institutes of Environmental Health Sciences [NIEHS]
National Toxicology Program [NTP]
U.S. Food and Drug Administration [FDA]
Hypoxia-inducible factor-1 (HIF-1) is the major hypoxia-regulated transcription factor that controls cellular responses to low oxygen concentration. HIF-1 is composed of two subunits: hypoxia responsive HIF-1-alpha and constitutively expressed HIF-1-beta, which is also known as aryl hydrocarbon receptor nuclear translocator. During hypoxic conditions, HIF-1-alpha heterodimerizes with HIF-1-beta and translocates into the nucleus where the HIF-1 complex binds to the hypoxia-response element (HRE) and activates expression of target genes such as VEGF (vascular endothelial growth factor). The HIF-1 pathway is essential to normal growth and development, and is involved in the pathophysiology of cancer, inflammation, and ischemia.
Using a beta-lactamase reporter-gene under control of the hypoxia response element, a cell-based assay [CellSensor(TM) HRE-bla ME-180 from Life Technologies, Carlsbad, CA] was used to measure hypoxia-induced signaling. Tox21 10K library compounds were measured for their ability to induce the reporter gene activity. The cytotoxicity of the Tox21 compound library against HRE-bla ME-180 cell line was tested in parallel by measuring cell viability using CellTiter-Glo assay (Promega, Madison, WI) in the same assay wells.
Tox21 Assay Protocol Summary:
HRE-bla ME-180 cells were dispensed at 2,000 cells per well in 6 uL of assay medium containing 0.5% dialyzed FBS into black wall/clear-bottom 1536-well plates using a Multidrop Combi (Thermo Scientific, Waltham, MA) dispenser. After the assay plates were incubated at 37C and 5% CO2 for 5 hrs, 23 nL of compounds dissolved in DMSO, positive controls or DMSO only was transferred to each well of the assay plate using a Pintool station (Kalypsys, San Diego, CA). The assay plates were incubated at 37C and 5% CO2 for 17 hrs. One uL of LiveBLAzerTM B/G FRET substrate (CCF4-AM) (Life Technologies) was added to each well using a Flying Reagent Dispenser (FRD, Aurora Discovery, San Diego, CA). After 2 hr incubation at room temperature, fluorescence intensity (405 nm excitation, 460 nm and 530 nm emissions) was measured using an Envision plate reader (PerkinElmer, Shelton, CT). For cytotoxicity, 4 ul/well of CellTiter-Glo reagent was added into the assay plates using an FRD. After 30 min incubation at room temperature, the luminescence intensity was measured using a ViewLux plate reader (PerkinElmer).
(In general: Quantitative high-throughput screening tests each substance at several concentrations.)
Turning to `Cc1ncc([N+](=O)[O-])n1C`, the Potency entry was “inactive”.

As for `Nc1ccc(S(N)(=O)=O)cc1`, the Potency result was “inactive”.

With `CN(C)CCOC(c1ccccc1)c1ccccc1`, the Potency entry was “inactive”.

In the case of `NC(CO)(CO)CO`, the Potency entry was “inactive”.

Regarding `CCCCC(CC)C(=O)O` (stereo not given), the Potency entry was “inactive”.

Turning to `Cc1cccc(C)c1`, the Potency result is “inactive”.

`CN1[C@@H]2CC(OC(=O)[C@H](CO)c3ccccc3)C[C@H]1[C@@H]1O[C@@H]12` (stereo not given in full): the Potency result was “inactive”.

As to `O=C(O)c1ccccc1`, the Potency result is “inactive”.

`CN(C)CCOC(C)(c1ccccc1)c1ccccn1` (stereo not given): the Potency result is “inactive”.

For `O=c1[nH]cnc2c1ncn2[C@H]1CC[C@@H](CO)O1`, the Potency result was “inactive”.

As to `Cc1c(C(=O)O)c(O)cc2c1C(=O)c1c(O)c([C@@H]3O[C@H](CO)[C@@H](O)[C@H](O)[C@H]3O)c(O)c(O)c1C2=O`, the Potency entry was “inactive”.

With `Nc1ccc(O)c([N+](=O)[O-])c1`, the “activity change, negative = cytotoxicity” value is 1.8% (inactive).

Consider `CN[C@H]1CC[C@@H](c2ccc(Cl)c(Cl)c2)c2ccccc21`, for which the “activity change, negative = cytotoxicity” value is -14.6% [at 35.3 µM] (inactive).

On to `CC(C)NCC(O)c1ccc(O)c(O)c1` (stereo not given), for which the Potency result was “inactive”.

Take `C=C1CC[C@H](O)C/C1=C\C=C1/CCC[C@]2(C)[C@@H]([C@H](C)CCCC(C)C)CC[C@@H]12`: the Potency is 38.5 µM (active).

Regarding `NC(=O)c1cccnc1`, the Potency result is “inactive”.

Consider `CC1(C)O[C@@H]2C[C@H]3[C@@H]4CCC5=CC(=O)C=C[C@]5(C)[C@@]4(F)[C@@H](O)C[C@]3(C)[C@]2(C(=O)CO)O1`, for which the Potency entry is “inactive”.

With `O=C1NC(=O)C(c2ccccc2)(c2ccccc2)N1`, the Potency result is “inactive”.

As for `O=S1(=O)OC(c2ccc(O)cc2)(c2ccc(O)cc2)c2ccccc21`, the Potency entry is “inactive”.

On to `CCCCCCc1ccc(O)cc1O`, for which the “activity change, negative = cytotoxicity” value is -2.36% [at 35.3 µM] (inactive).

In the case of `CCc1nc(N)nc(N)c1-c1ccc(Cl)cc1`, the Potency entry was “inactive”.

As to `COc1ccc(C(Cl)=C(c2ccc(OC)cc2)c2ccc(OC)cc2)cc1`, the Potency result is “inactive”.

Take `COc1ccc2cc(S(=O)(=O)N[C@H](CC(=O)N[C@H](Cc3ccc(CN4[C@H](C)CCC[C@@H]4C)cc3)C(=O)N(C)C(C)C)c3ccc4c(c3)OCO4)ccc2c1`: the Potency is 10.4 µM (active).

Turning to `CC(C)C(=O)Nc1ccc([N+](=O)[O-])c(C(F)(F)F)c1`, the Potency entry was “inactive”.

As to `CN1CCc2cccc3c2[C@H]1Cc1ccc(O)c(O)c1-3`, the Potency was 39.3 µM (active) and 16.3 µM (active).

Turning to `CS(=O)(=O)OCCCCOS(C)(=O)=O`, the Potency result is “inactive”.

In the case of `O=C1O[C@H]([C@@H](O)CO)C(O)=C1O`, the Potency entry was “inactive”.

Take `CCN(Cc1c(F)cccc1Cl)c1c([N+](=O)[O-])cc(C(F)(F)F)cc1[N+](=O)[O-]`: the Potency is 21.9 µM (active).

Turning to `O=C(Nc1ncc([N+](=O)[O-])s1)c1cccs1`, the “activity change, negative = cytotoxicity” value was -24.2% [at 35.3 µM] (inactive).

In the case of `C/C=C/C=C/C(=O)O`, the Potency result was “inactive”.

In the case of `CCCCCCCC(=O)OCC(COC(=O)CCCCCCC)OC(=O)CCCCCCC`, the Potency result was “inactive”.

As to `OC[C@H]1O[C@H](O[C@]2(CCl)O[C@H](CCl)[C@@H](O)[C@@H]2O)[C@H](O)[C@@H](O)[C@H]1Cl`, the Potency result is “inactive”.

As for `CC1(C)S[C@@H]2[C@H](NC(=O)[C@H](N)c3ccccc3)C(=O)N2[C@H]1C(=O)O`, the Potency entry was “inactive”.

`CC(=O)CCC(=O)O`: the Potency entry was “inactive”.

As to `Cc1cc(C)nc(NS(=O)(=O)c2ccc(N)cc2)n1`, the Potency result is “inactive”.

With `Oc1ccccc1`, the Potency entry was “inactive”.

Consider `CC(=O)CC(c1ccccc1)c1c(O)c2ccccc2oc1=O` (stereo not given), for which the Potency result was “inactive”.

For the compound `CC(=O)C(=O)O`, the Potency entry is “inactive”.

For the compound `CCCCCCCCCCCCCCCC[N+](C)(C)Cc1ccccc1`, the Potency result is “inactive and 44.4 µM (active)”.

Take `CN(C)C(=O)Nc1ccc(Cl)c(Cl)c1`: the Potency result was “inactive”.
